Test results taken from PubChem BioAssay AID493174 (National Center for Advancing Translational Sciences (NCATS), 2011).
Results filed as inconclusive are left out. Calls of active or inactive are those of the source. Calls follow the shape of the dose curve; as a rule, active = well fitted inhibition curve with a large enough effect; inconclusive = small, poorly fitted or top-dose-only effect; inactive = flat fitted curve, though single readings scatter.

Experiment: Confirmatory Assay for General miRNAs Modulators and/or Inhibitors/Activators of miR-21: second round cherrypicks
Settings: HeLa miR-21 FLuc reporter, luciferase luminescence, 48 h
Excerpt: MLPCN Grant: 1 R21 NS059478-01 Assay Provider: Qihong Huang, The Wistar Institute NCGC Assay Overview: MicroRNAs (miRNAs) are endogenously encoded small (~20-25 nucleotides), nonprotein-coding RNAs that are involved in post-transcriptional repression of target messenger RNAs (mRNAs) (Le and Hannon, 2004). Estimated to be involved in the regulation of 30% of all protein-coding mRNAs (Filipowicz et al., 2008), miRNAs play a significant role in many biological processes including cellular differentiation and tissue development (Ghildiyal and Zamore, 2009).
NCGC Assay Protocol Summary: Reagents: HeLa cells stably expressing firefly luciferase (FLuc) under the control of a CMV promoter (upstream) and a miR-21 binding sequence directly downstream of the gene. These cells endogenously express miR-21. Control compounds used were compound C3 (provided by collaborator), N6-phenyladenosine (MP Biomedicals, 0215379625), and DMSO. Assay Summary: 6uL of HeLa miR-21-FLuc cells in assay buffer (DMEM, Invitrogen #21063-029; 10% FBS, HyClone #SH30071.03) were dispensed at 2000cells/well (3.3 x 10^5 cells/mL) into Greiner solid-white TC-treated 1536-well plates using a Multidrop Combi (Thermo Fisher Scientific). […] After a 15 minute incubation to allow for cell lysis, luciferase activity was measured using a ViewLux CCD imager (PerkinElmer), with an average exposure time of 2-12 seconds. […]

## O=c1c2ccccc2nc(Cc2ccccc2)n1-c1ccccc1
  Potency: 14.2 µM (active)
